In the library only some 21% were active in any assay of this set; here they are far more common.
Shiga toxin inh: A qHTS for Small Molecule Inhibitors of Shiga Toxin; Vero cells, Shiga toxin protein synthesis inhibition reporter; inhibition, % at 38.7 µM; 9.2% of 290,000 active; in the data active means inhibition mostly above about 28%, no sharp cut-off; inactive means mostly below about 43%; further: 0% is about no effect
Pf growth 48h: Primary qHTS for delayed death inhibitors of the malarial parasite plastid, 48 hour incubation | P. falciparum luciferase growth in erythrocytes, 48 h | Potency, µM (series often up to 28.7 µM), without a hit: top-dose activity change, negative = inhibition, actives largely listed as inhibitors | 5.9% of 310,000 active | AID 504832, 2011; further: potency means the concentration at half of the fitted maximal effect; on the % scale 0 is the no-effect control and ±100 the full control effect
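Luminescence readout; reporter = integrated firefly luciferase in P. falciparum. RBC culture at 2% hematocrit, 0.1% parasitemia final, 37 C/5% CO2; decreased signal taken as growth inhibition.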
Cycloheximide cs: Cycloheximide Counterscreen for Small Molecule Inhibitors of Shiga Toxin. 12% of 300,000 active. cell reporter, cycloheximide protein synthesis inhibition counterscreen. AID 2314, 2010. max response, %; in the data active means max response mostly above about 13%, no sharp cut-off; inactive means mostly below about 14%; further: read at 38.3 µM for the half of the compounds with a filed dose; 0% is about no effect
NS1 inh: qHTS Assay for Inhibitors of Influenza NS1 Protein Function. Potency, µM (top dose mostly 46.1 µM), without a hit: at the highest dose activity, positive = more growth. 0.4% of 270,000 active. AID 2326, 2010; calls by dose curve; further: potency means the concentration at half of the fitted maximal effect; actives are rising curves; nearly all actives have a fitted effect of over 50% in size
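Compounds were scored for reversing the slow growth caused by influenza A NS1 in S. cerevisiae, measured by optical density at 600 nm. Assay medium contained 2% galactose at pH 6.0; NS1-free yeast of the same strain were the positive control.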
Pf growth 96h: Primary qHTS for delayed death inhibitors of the malarial parasite plastid, 96 hour incubation | 6.9% of 320,000 active | Potency, µM (titrated, usually from 28.7 µM), for the others: at the top dose activity change, negative = inhibition, usual class: inhibitors | P. falciparum luciferase reporter growth, 96 h; further: potency means the concentration at half of the fitted maximal effect; on the % scale 0 is the no-effect control and ±100 the full control effect
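96 h incubation, 37 C, 5% CO2, of luciferase-reporter P. falciparum-infected RBCs (2% hematocrit, 0.05% parasitemia final) with test compounds; endpoint luminescence.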
Starred values were filed as active, the others as inactive; ? = inconclusive; . = not tested or not shown; [ ] = dose if it differs, or a comment. Unless noted, the call rests on the fitted dose curve; in most records, active means well fitted inhibition curve with a large enough effect; inconclusive means small, poorly fitted or top-dose-only effect, or another doubt; inactive means no such curve, though single readings can be large or run the other way.

SMILES	Shiga toxin inh	Pf growth 48h	Cycloheximide cs	NS1 inh	Pf growth 96h
CSc1nsc(N/N=C/c2ccc3c(c2)OCO3)c1C#N	84*	374%	41*	.	10%
COC(=O)[C@H](Cc1ccccc1)NC(=O)O[C@H]1C(=O)c2ccc(OC)cc2O[C@@H]1c1ccc2c(c1)OCO2	-12	13%	-2	-16%	-8%
O=C(c1ccccc1F)N1CCN(S(=O)(=O)c2ccc3c(c2)OCCO3)CC1	-10	.	-3	-8%	9.3µM*
Nc1ccccc1C(=O)N/N=C1/C2CN3CCN(C2)CC1(Cc1ccccc1)C3	29	20%	-6	.	-4%
COc1ccc(N2CCN(C(=O)CN3C(=O)NC4(CCCCCC4)C3=O)CC2)cc1	.	-21%	.	.	?
Oc1c(Br)cc(Br)cc1/C=N/NC(=S)N[C@H]1CC2C=CC1C2 (some centres undefined)	7	?	10	-1%	?
COc1ccc(-c2cc(C(=O)NCc3cn(C)nc3C)c3ccccc3n2)cc1OC	-4	?	-3	0%	?
Fc1ccc(-c2nnc3ccccn23)cc1	30	-10%	7	.	-21%
Cc1oc2c(c1C(=O)O)C(=O)c1ccccc1C2=O	45	?	13	3%	?
CC1=C(C(=O)OCc2ccccc2)C(c2ccccc2)NC(=O)N1CCCC(=O)O (centres undefined)	-5	?	-1	4%	?
Cc1cc(S(=O)(=O)N2CCCC2)ccc1OCC(=O)NC1CCCC1	-5	-1%	-2	-3%	28%
CC(C)C(=O)Nc1nc2c(c(=O)[nH]1)CCCC2	-12	?	5	.	1%
O=C(NNc1ccccc1[N+](=O)[O-])Nc1cccc(Cl)c1	81*	-16%	47*	5%	?
Cc1cc(C)n(C(=O)c2cc(F)c(F)cc2C)n1	70*	11%	25*	3%	8%
O=C(CCNS(=O)(=O)c1ccc2[nH]c(=O)oc2c1)Nc1cccc(Br)c1	-5	-5%	-2	-3%	?
Cc1ccc(CC(=O)NCc2ccc(F)cc2)cc1	28	10%	11*	.	-26%
CC12CCC(C[N+](C)(CCC[N+](C)(C)C)C1)C2(C)C (centres undefined)	.	-14%	.	.	-6%
Cc1c(OCC(=O)C(C)(C)C)ccc2c3c(c(=O)oc12)CCCC3	.	?	-1	10%	?
COc1ccc(C(C)(C)C)cc1S(=O)(=O)N1CCN(C)CC1	-8	14%	-1	-2%	1%
CCC(=O)C1CCCN(C(=O)c2ccc(OC)c(OC3CCN(C(C)=O)CC3)c2)C1 (centres undefined)	9	10%	-2	6%	-28%
O=C(/C=C/c1ccc2c(c1)OCO2)Nc1nncs1	45*	231%	30*	-1%	73%
CCOc1ccc(C(=O)O/N=C(\N)c2ccccn2)cc1OCC	85*	-97%	52*	-28%	66%
COC(=O)c1ccccc1C(=O)N(Cc1cccnc1)CC1CCCN(C2CCCCC2)C1 (centres undefined)	13	?	6	-4%	13µM*
Cc1ccc(-c2nnc(Nc3ccc(C(=O)N(C)C)cc3)c3ccccc23)cc1S(=O)(=O)NC(C)(C)CO	-6	2.3µM*	1	-13%	?
CCOc1cnc(-c2ccc(OC)cc2)o1	55*	80%	15*	-1%	78%
SMILES	Shiga toxin inh	Pf growth 48h	Cycloheximide cs	NS1 inh	Pf growth 96h
CC(C)(C)Nc1nc(OCC(F)(F)F)nc(OCC(F)(F)F)n1	31*	37%	13*	-1%	?
Nc1c(S(=O)(=O)c2ccccc2)c2nc3ccccc3nc2n1Cc1ccco1	-32	?	-5	?	12µM*
O=C(Nc1ccc(F)c(Cl)c1)c1ccc2c(=O)n3c(nc2c1)CCCCC3	54*	205%	52*	-33%	50%
CCOC(=O)[C@@H]1[C@H]2COc3ccc(Br)cc3[C@@H]2N2C(=O)N(c3ccc(F)cc3)C(=O)[C@]12C	-3	?	2	22%	?
Cc1ccc(C)c(OCC(=O)O/N=C(\N)c2cccnc2)c1	49	?	19*	-38%	11%
O=C(NCCCn1ccnc1)C(=O)Nc1ccccc1	28	24%	16*	5%	40%
O=C(NCCNC(=O)c1ccc(Cl)cc1Cl)c1cnccn1	-5	24%	-2	7%	?
Cc1ccc(S(=O)(=O)N2CCC(NC(=O)c3cccnc3)CC2)cc1Cl	-7	?	-3	2%	?
Cc1cccc(C)c1NC(=O)c1cccc2c1C(=O)N(C1CCCCC1)C2	-2	10µM*	1	-20%	12µM*
CCOC(=O)C(CC)n1cnc2c(nnn2-c2ccc(OC)cc2)c1=O (centres undefined)	-8	14%	-4	-1%	47%
Cc1ccc2nc(NC(=O)CS(=O)(=O)Cc3ccccc3)sc2c1	23	37%	4	-3%	?
CCC(C)c1ccc(NC(=S)NCCn2cc(Cl)cn2)cc1 (centres undefined)	14	9.3µM*	8	-38%	?
Cc1ccc(NC(=S)/C(=C(\[O-])c2ccc(Cl)s2)[n+]2cccc(CO)c2)cc1C	68*	25%	40*	.	?
N/C(=N\OC(=O)C1CCCCC1)c1cccc([N+](=O)[O-])c1	106*	51%	66*	-15%	50%
CC(C)CCOCC(O)CCC(=O)NNC(=S)Nc1ccccc1 (centres undefined)	-3	5%	6	3%	2%
COc1ccccc1C(=O)Nc1ccnn1C1CCN(CCCc2ccccc2)CC1	-6	-3%	-3	-13%	12%
O=C(c1ccccc1OC(F)F)N1CCN(S(=O)(=O)c2ccc3c(c2)OCCCO3)CC1	.	15µM*	.	.	-25%
CCN1CCN(c2ccc(NC(=O)c3cccc(N4CCCC4=O)c3)cc2)CC1	58	70%	25*	-32%	90%
O=C(Nc1ccccc1C(=O)N/N=C/c1ccc(O)cc1)c1ccccc1	31	98%	29*	3%	2%
N#CC[C@H](c1ccccc1)N1CCN(Cc2ccccc2)CCC1=O	-8	7%	2	-5%	?
Fc1ccc(N2CCN(c3nc(CN4CCOCC4)nc4scc(-c5ccccc5)c34)CC2)cc1	-7	12µM*	5	.	7.4µM*
COc1cc(-c2noc(C)c2C#Cc2ccsc2)cc(OC)c1OC	-2	?	-3	3%	?
O=C(CN1C(=O)CSc2ccc(S(=O)(=O)N3CCCCC3)cc21)NCc1cccnc1	-5	?	-3	14%	2.3µM*
O=C(c1cc(COc2ccc(F)cc2Cl)on1)N(Cc1ccncc1)CC1CCCO1 (centres undefined)	-6	?	-2	0%	-27%
CCNC(=O)N(CCOC)CC1CCCN(C2Cc3ccccc3C2)C1 (centres undefined)	.	-7%	-4	3%	?
Cc1ccc(NC(=O)Nc2ccc3c(c2)OCO3)cc1F	90*	77%	73*	-3%	37%
Cc1ccc(-c2cc(C(=O)N3CCN(c4ncccn4)CC3)c3cc(Br)ccc3n2)o1	24	?	14	10%	223%
COc1ccc(C(=O)OCCNC(=O)c2ccncc2)cc1OC	10	8%	0	12%	61%
O=C(CN(c1ccc(F)cc1)S(=O)(=O)c1ccccc1)NC1CCCCCC1	-33	?	-2	10%	?

Bioassay records as filed in PubChem.
